Compound activity (PubChem BioAssay)
RGS7-Gao = regulators of human RGS7-Galphao interaction; P09471; binding response (% of control), % at 10 µM; Multiplexed bead flow cytometry, RGS7-Galphao binding; actives lie on both sides; 220,000 compounds, 0.35% hits; in the data active means binding response below about 49% or above about 150%; inconclusive means no clear call, values can overlap the other calls; inactive means in between;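 further: fluorescent Galphao held in activated GDP-AlF4 state binding bead-coupled RGS7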
Target sequence (P09471 whole entry, looked up): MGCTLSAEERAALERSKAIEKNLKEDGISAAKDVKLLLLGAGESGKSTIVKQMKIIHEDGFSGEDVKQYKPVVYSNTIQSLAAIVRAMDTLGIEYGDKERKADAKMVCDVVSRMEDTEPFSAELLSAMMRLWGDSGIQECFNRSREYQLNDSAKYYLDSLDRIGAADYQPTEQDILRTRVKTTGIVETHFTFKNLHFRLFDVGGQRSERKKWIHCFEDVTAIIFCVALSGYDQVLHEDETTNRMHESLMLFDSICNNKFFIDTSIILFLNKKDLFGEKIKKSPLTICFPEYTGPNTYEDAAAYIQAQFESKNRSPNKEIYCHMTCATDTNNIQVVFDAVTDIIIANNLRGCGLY
GSH fluor = compound fluoresces at 488/530 nm on GSH beads | GSH beads flow cytometry, compound fluorescence 488/530 nm; stronger effect = higher value | fluorescence (KMESF) at 10 µM | 190,000 compounds, 0.25% hits | AID 1776; in the data active means fluorescence above about 89;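 further: glutathione beads carrying GST-tagged Bcl family fusion proteins plus one bare bead set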
RGS16-Gao HTS = regulators of human RGS16-Galphao interaction; binding response (% of control), % at 10 µM; bead-based flow cytometry RGS16-Galphao binding, fluorescence; actives lie on both sides; 220,000 compounds, 0.38% hits; AID 1441;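 further: Galphao activated by GDP with aluminum fluoride before binding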
Avidin bead fluor = avidin bead compound fluorescence profile. 220,000 compounds, 0.38% hits. Avidin beads, compound fluorescence 488/530 nm, flow cytometry; stronger effect = higher value. fluorescence (KMESF) at 10 µM; in the data active means fluorescence above about 47
RGS4-Gao reg = modulates binding of RGS4 to human Galphao; P09471; Multiplexed bead flow cytometry; actives lie on both sides; binding response (% of control), % at 10 µM; 220,000 compounds, 0.33% hits; AID 1415; in the data active means binding response below about 49% or above about 150%; inactive means in between;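 further: fluorescent Galphao activated with aluminum fluoride binding bead-coupled RGS4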
RGS8-Gao = human RGS8-Galphao interaction regulation; multiplexed bead flow cytometry, RGS8-Galphao binding; actives lie on both sides; 220,000 compounds, 0.34% hits; P09471; response (percent of control binding), % at 10 µM; in the data active means response below about 60% or above about 140%; inactive means in between;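 further: Galphao activated as the GDP aluminium fluoride complex binding bead-coupled RGS8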
RGS-Gao = regulators of human RGS4-Galphao interaction; shares compounds with RGS16-Gao HTS; multiplexed bead flow cytometry, RGS–Galpha-o binding; RGS4–Galpha-o binding response, % at 10 µM; 1,600 compounds, 99% hits; AID 1504;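 further: fluorescently labeled Galpha-o bound to GDP with aluminium fluoride binding biotinylated RGS beads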
Target sequence (P09471 whole entry, looked up): as above
Target sequence (P49798 whole entry, looked up): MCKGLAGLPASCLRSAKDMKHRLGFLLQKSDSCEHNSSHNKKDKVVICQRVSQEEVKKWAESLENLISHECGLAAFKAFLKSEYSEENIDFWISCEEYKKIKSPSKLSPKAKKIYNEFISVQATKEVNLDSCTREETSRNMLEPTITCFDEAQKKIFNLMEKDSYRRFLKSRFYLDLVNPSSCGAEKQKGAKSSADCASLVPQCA
Biotin-avidin = biotin-avidin bead binding disruption counter-screen. 1,700 tested, under 10 active. shares compounds with RGS16-Gao HTS. AID 1783. streptavidin beads, fluorescein-biotin binding, flow cytometry. inhibition, % at 10 µM;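 active means inhibition above 50%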;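 further: median green fluorescence of gated singlet beads compared with DMSO control wells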
RGS8-Gao single = confirmation of regulators of human RGS8-Galphao interaction; shares compounds with RGS16-Gao HTS; 1,700 compounds, 3% hits; binding response (% of control), % at 10 µM; bead-based flow cytometry RGS8-Galphao binding, fluorescence; actives lie on both sides; in the data active means binding response below about 72% or above about 130%; inactive means in between;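 further: Galphao activated as GDP AlF4 complex before binding bead RGS8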
RGS7-Gao confirm = confirmation of regulators of human RGS7-Galphao interaction | shares compounds with RGS16-Gao HTS | bead-based flow cytometry RGS7-Galphao binding; actives lie on both sides | response (percent of control binding), % at 10 µM | 1,700 compounds, 7.8% hits; in the data active means response below about 75% or above about 130%; inactive means in between;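 further: fluorescent Galphao activated with GDP and aluminum fluoride binding bead-coupled RGS7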
RGS16-Gao single = RGS16-Galphao interaction regulation, single point confirmation; response (% of control binding), % at 10 µM; AID 1838; shares compounds with RGS16-Gao HTS; 1,700 compounds, 4% hits; bead-based flow cytometry, RGS16-Galphao binding; actives lie on both sides; in the data active means response below about 74% or above about 130%; inactive means in between;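 further: Galphao activated as the GDP aluminium fluoride complex binding bead-coupled RGS16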
RGS4-Gao confirm = confirmation of regulators of human RGS4-Galphao interaction; RGS4-Galphao binding, multiplexed bead flow cytometry; actives lie on both sides; binding response (% of control), % at 10 µM; 1,700 compounds, 4% hits; AID 1840; shares compounds with RGS16-Gao HTS; in the data active means binding response below about 74% or above about 130%; inactive means in between
RGS19-Gao single = confirmation of regulators of human RGS19-Galphao interaction. shares compounds with RGS16-Gao HTS. response (percent of control binding), % at 10 µM. bead-based flow cytometry RGS19-Galphao binding; actives lie on both sides. 1,700 compounds, 5% hits. AID 1841; in the data active means response below about 50% or above about 160%; inactive means in between
Numbers stand for hits; – = inactive; ? = inconclusive; · = not tested or not shown; [ ] = remark or other dose. Most compounds without a hit are left out; they make up all but 1.2% or so of the library. Unless noted, how the calls were made is not given here.

SMILES	RGS7-Gao	GSH fluor	RGS16-Gao HTS	Avidin bead fluor	RGS4-Gao reg	RGS8-Gao	Biotin-avidin	RGS8-Gao single	RGS7-Gao confirm	RGS16-Gao single	RGS4-Gao confirm	RGS19-Gao single	others
COc1ccccc1NC(=O)Nc1ccnn1Cc1cccs1	-20.5	–	-55.2	–	-58.6	6.0	–	–	–	–	–	–
CCCOc1ccc(C(=O)NCC(c2cccs2)N(C)C)cc1OC (stereo not given)	–	–	–	–	–	–	·	·	·	·	·	·
CC(NC(=O)CN1CCc2ccccc21)c1ccccc1 (stereo not given)	–	–	–	–	–	–	·	·	·	·	·	·
CC(/C=N/Nc1nc(C)cc(C)n1)=C\c1ccc(C(C)C)cc1	–	–	–	–	–	–	·	·	·	·	·	·
COc1ccc(N2CCN(C(=O)c3cccc4nc(C)oc34)CC2)cc1	19	–	13	–	22	15	–	–	–	–	–	–
O=S(=O)(c1ccccc1)c1ncc(C(F)(F)F)cc1Cl	11.5	–	10.3	·	15.1	14.5	–	–	–	–	–	–
O=C(CNC(=O)c1ccccc1)NCc1ccc(Cl)cc1	150.1[activator]	–	–	–	–	–	–	–	–	–	–	–	RGS-Gao=104.2
Cc1ccccc1CN1CCN(S(=O)(=O)c2cccs2)CC1	–	–	–	–	–	–	·	·	·	·	·	·
CCCNC(=O)C(NS(=O)(=O)c1cccc2nsnc12)c1ccccc1 (stereo not given)	–	–	–	–	–	–	·	·	·	·	·	·
CC(=O)Oc1cccc(N2C(=O)c3ccc(C(=O)Nc4c[nH]c(=O)[nH]c4=O)cc3C2=O)c1	–	–	–	–	–	–	·	·	·	·	·	·
O=C(Nc1ccccc1SCC1CSc2nc3ccccc3c(=O)n21)c1ccccc1Cl (stereo not given)	·	–	·	·	·	·	–	–	75	–	–	–
Cc1ccc(NC(=O)COc2cccnc2[N+](=O)[O-])cc1S(=O)(=O)N1CCOCC1	–	–	–	–	–	–	·	·	·	·	·	·
C=CCNC(=S)NCc1cccnc1	–	–	276[activator]	–	–	–	–	–	–	–	–	–	RGS-Gao=112
COc1cccc(C(=O)N(c2ccc(C)cc2)C2C=CS(=O)(=O)C2)c1 (stereo not given)	–	–	–	·	–	–	·	·	·	·	·	·
C/C(CC(=O)Nc1ccccn1)=N\NC(=O)c1ccc2ccccc2c1	–	–	210.7[activator]	–	–	–	–	–	–	–	–	–	RGS-Gao=107.4
CC(C)c1onc(C(=O)N2C(C)CCCC2C)c1[N+](=O)[O-] (stereo not given)	–	–	–	–	–	–	·	·	·	·	·	·
Cc1ccc(S(=O)(=O)NCC2CCC(C(=O)NCc3ccc4c(c3)OCO4)CC2)cc1 (stereo not given)	·	–	–	·	–	·	–	–	–	–	–	–
Cc1cc(C)nc(NC(=NCCc2c[nH]c3ccccc23)NC(=O)Nc2ccc(Cl)c(Cl)c2)n1	–	–	13	–	–	–	–	–	–	–	–	–	RGS-Gao=108
CCCCn1nc2cc(C(=O)NC3CCCc4ccccc43)ccc2c1OCC (stereo not given)	–	–	–	–	–	–	·	·	·	·	·	·
CCCCN=C1NC(=O)C(CC(=O)NCCc2ccc(OC)cc2)S1 (stereo not given)	–	–	–	–	–	–	·	·	·	·	·	·
COC(=O)C1=C(C)N(Cc2ccco2)C(=O)/C1=C\c1ccc(N(C)C)cc1	–	–	231[activator]	–	–	–	–	–	–	–	–	–	RGS-Gao=111
O=C(Nn1c(-c2ccccc2)nc2ccccc2c1=O)c1cccs1	–	–	–	–	–	–	·	·	·	·	·	·
Fc1ccc(N/N=C/c2ccncc2)c(F)c1	–	–	–	–	–	–	·	·	·	·	·	·
COc1ccc(OC)c(CN2CCN(Cc3cccc4ccccc34)CC2)c1	?	–	–	–	–	–	·	·	·	·	·	·
Cn1c(CSCc2ccc(Cl)cc2)nnc1SCC(=O)Nc1nc2ccccc2s1	·	–	·	·	·	·	–	–	–	–	–	–
SMILES	RGS7-Gao	GSH fluor	RGS16-Gao HTS	Avidin bead fluor	RGS4-Gao reg	RGS8-Gao	Biotin-avidin	RGS8-Gao single	RGS7-Gao confirm	RGS16-Gao single	RGS4-Gao confirm	RGS19-Gao single	others
CCC(=O)Oc1ccc(C(=O)Nc2c[nH]c(=O)[nH]c2=O)cc1	–	–	–	–	–	–	·	·	·	·	·	·
O=C(CNC(=O)/C(=C\c1ccc(F)cc1)NC(=O)c1ccccc1)OCc1ccccc1	172.4[activator]	–	–	199	–	–	·	·	·	·	·	·	RGS-Gao=124.5
CCCOC(=O)c1ccc(NC(=O)c2ccccc2OC)cc1	–	–	–	–	–	–	·	·	·	·	·	·
C=CCn1c(Cc2c[nH]c3ccccc23)nnc1SCC(=O)NCc1ccccc1	42	–	–	–	47	54	–	–	–	–	–	–
CCc1ccc2c(c1)c(N=NC1=NC(=O)CS1)c(O)n2C	–	–	–	–	–	–	·	·	·	·	·	·
CCOc1ccc(NC(=O)CC)cc1	?	–	–	–	–	–	·	·	·	·	·	·
COc1ccc(Br)cc1S(=O)(=O)n1ccnc1C	–	–	–	–	–	–	·	·	·	·	·	·
Nc1nc(SCC(=O)Nc2cc(C(F)(F)F)ccc2N2CCOCC2)n[nH]1	24	–	16	–	29	18	–	–	–	–	–	–
COc1ccccc1C(CC(=O)Nc1ccc(C)c(C)c1)c1ccc(OC(C)C)cc1 (stereo not given)	–	–	197.2[activator]	–	–	–	–	–	–	–	–	–	RGS-Gao=114.5
CCc1nc2c(oc3ccccc32)c(=O)[nH]1	–	–	–	–	–	–	·	·	·	·	·	·
CC1CCc2sc(NC(=O)C3CC(Cl)=CCC3C(=O)O)c(C#N)c2C1 (stereo not given)	–	–	–	–	–	–	·	·	·	·	·	·
CCc1ccc(/C=C2/C(=O)N(CC)C(=S)N2C)s1	199[activator]	–	–	–	198[activator]	170[activator]	–	–	–	–	–	–
CCC(C)(C)c1ccc(OCCCC[n+]2cccc(C)c2)c(C(C)(C)CC)c1	–	–	–	–	–	–	·	·	·	·	·	·
